# TcdB inh – TcdB glycohydrolase inhibition. inhibition, % at 9.99 µM. 350,000 compounds, 0.24% hits. AID 652162. P18177. TcdB glycohydrolase enzymatic assay, plate reader; in the data active = inhibition above about 10%
# Vc quorum ag – induces V. cholerae light production without autoinducers. 350,000 compounds, 0.16% hits. activation, % at 18.7 µM. AID 588436. V. cholerae BH1578 lux reporter, luminescence, 6 h; in the data active = activation mostly above about 9.7%, no sharp cut-off; inconclusive = no clear call, values can overlap the other calls; inactive = mostly below about 3.7%
# PrP 5UTR inh – inhibition of PrP 5' UTR reporter expression. cell-based PrP 5' UTR mRNA reporter, plate reader. inhibition, % (concentration not given with the values). 340,000 compounds, 0.35% hits; in the data active = inhibition above about 52%; also: 0 = median of the neutral control wells
# Yp Topo-I inh – blocks Yersinia pestis topoisomerase I activity. Y. pestis Topo-I cleavage product accumulation, plate reader. activity, % at 10 µM. 360,000 compounds, 0.064% hits. AID 504884; in the data active = activity above about 50%, passing the limit was not always enough; inconclusive = no clear call, values can overlap the other calls
# UGM FP inh – blocks M. tuberculosis UGM enzyme; P9WIQ1; purified UGM, fluorescence polarization probe displacement; inhibition, % at 10 µM; 320,000 compounds, 0.06% hits; in the data active = inhibition above about 10%, passing the limit was not always enough; inconclusive = no clear call, values can overlap the other calls
# Target sequence (P9WIQ1 whole entry, looked up): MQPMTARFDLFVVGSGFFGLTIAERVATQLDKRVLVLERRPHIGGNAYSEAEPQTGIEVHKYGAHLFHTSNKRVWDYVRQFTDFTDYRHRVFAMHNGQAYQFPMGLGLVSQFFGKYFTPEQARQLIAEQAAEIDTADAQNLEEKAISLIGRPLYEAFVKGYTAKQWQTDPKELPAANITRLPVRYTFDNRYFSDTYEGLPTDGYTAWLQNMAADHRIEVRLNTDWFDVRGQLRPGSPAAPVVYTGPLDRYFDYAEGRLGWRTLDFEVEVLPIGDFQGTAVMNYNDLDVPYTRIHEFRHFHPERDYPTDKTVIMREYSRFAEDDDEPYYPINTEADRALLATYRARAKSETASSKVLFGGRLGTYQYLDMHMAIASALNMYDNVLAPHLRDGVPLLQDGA
# PrP 5UTR single – prion 5' UTR mRNA inhibition, cherry-pick retest; shares compounds with PrP 5UTR inh; cell-based prion protein 5' UTR reporter, plate reader; inhibition, % at 2.5 µM; 1,100 compounds, 48% hits; in the data active = inhibition above about 54%; inconclusive = no clear call, values can overlap the other calls
# * hit, by the source's call; i = inactive; ? = inconclusive; · = no result given. An excerpt weighted towards active compounds, which were near 0.65% of everything screened.
SMILES,TcdB inh,Vc quorum ag,PrP 5UTR inh,Yp Topo-I inh,UGM FP inh,PrP 5UTR single
C[C@@H]1CCCCO[C@@H](CN(C)Cc2ccccc2)[C@@H](C)CN([C@@H](C)CO)C(=O)c2cc(NC(=O)Nc3cccc4ccccc34)ccc2O1,0,·,·,·,·,·
CCOc1cc(/C=N/Nc2cccc(C(=O)O)c2)ccc1OC(=O)c1ccccc1,-4,0,71*,5,·,?
COC(C(=O)C(O)C(C)O)C1Cc2cc3cc(OC4CC(OC5CC(O)C(O)C(C)O5)C(O)C(C)O4)c(C)c(O)c3c(O)c2C(=O)C1OC1CC(OC2CC(OC3CC(O)C(OC)C(C)O3)C(O)C(C)O2)C(O)C(C)O1 (stereo not given),-13,-6,70*,26,·,71*
CC[C@@]1(C(=O)OC)N[C@H](CN(C)C(=O)Nc2ccc(F)cc2)[C@@H]2C(=O)N(Cc3ccccc3)C(=O)[C@@H]21,0,i,70*,-6,·,-8
CCCC(=O)N1CC2(C1)CN(S(=O)(=O)c1ccc(C)cc1)[C@H](CO)c1[nH]c3cc(OC)ccc3c12,1,·,·,·,·,·
COc1cccc(S(=O)(=O)N[C@H]2CC[C@@H](CC(=O)NC3CCC3)O[C@@H]2CO)c1,-3,·,·,·,·,·
Cc1ccc2oc(/N=C(\N)NC(=O)C(C)(C)C)nc2c1,2,i,90*,-2,-1,85*
N#CCCN(C(=O)COC(=O)c1ccc2c(c1)OCO2)c1ccccc1,1,i,-4,-2,1,·
COc1cccc(-c2ccc([C@@H]3[C@@H](CO)N4C(=O)CN(C(=O)C5CC5)C[C@@H]34)cc2)c1,1,·,·,·,·,·
Cc1cc(O)c(CN2CCN(S(=O)(=O)c3cccs3)CC2)cc1C(C)C,0,0,-18,19,-1,·
COc1ccc(S(=O)(=O)N2CCCC2CNC(=O)C(=O)Nc2ccc(C)cc2)cc1 (stereo not given),-1,0,4,8,1,·
CCOC(=O)c1cc(NC(=O)CNCC(c2ccccc2)N(C)C)cc(C(=O)OCC)c1 (stereo not given),8,i,-44,15,-1,·
COc1ccccc1-c1ccc2n(c1=O)C[C@H]1[C@H](CO)[C@@H](C(=O)NCc3ccccn3)[C@@H]2N1C,0,·,·,·,·,·
COc1cc(/C=N/NC(=O)c2nnn(-c3nonc3N)c2C(C)C)ccc1OCc1ccccc1,0,-2,-51,-2,2,·
CN1CCN(Cc2nc3ccccc3n2C)CC1CCO (stereo not given),-1,i,-17,-1,2,·
COc1ccc(C2CC(C(F)(F)F)n3nc(C(=O)NCc4c(C)nn(C)c4C)c(Cl)c3N2)cc1 (stereo not given),·,-8,-14,2,0,·
C[C@H]1CCCCO[C@H](CN(C)S(=O)(=O)c2ccccc2)[C@@H](C)CN([C@@H](C)CO)C(=O)c2cc(NS(=O)(=O)c3ccc(Cl)cc3)ccc2O1,0,·,·,·,·,·
CC1CN(C(=O)[C@@H]2CCCN2S(=O)(=O)c2ccc(Cl)cc2)CC(C)O1 (stereo not given in full),-1,·,85*,4,·,-12
CCCNC(=O)N1CC2(CN(C(=O)c3cccc(F)c3)C2)c2c([nH]c3cc(OC)ccc23)[C@H]1CO,2,·,·,·,·,·
CC(C)(C)c1ccc(-c2cc(N)n[nH]2)cc1,0,0,64*,0,1,?
Cc1c(Cl)cccc1Nc1n[nH]c(=S)s1,0,-1,71*,0,·,-17
C[C@H]1CN([C@@H](C)CO)C(=O)c2cc(N(C)C)ccc2O[C@H]1CN(C)Cc1ccc(Oc2ccccc2)cc1,-7,·,·,·,·,·
C[C@@H]1CN([C@@H](C)CO)C(=O)c2cc(-c3ccc(C#N)cc3)cnc2O[C@@H]1CN(C)C(=O)CN(C)C,1,·,·,·,·,·
O=C(COc1cccc(C(F)(F)F)c1)NNC(=O)c1ccc(=O)[nH]c1,1,i,65*,1,0,6
C[C@@H]1CN([C@@H](C)CO)C(=O)c2cccc(N(C)C)c2O[C@@H]1CN(C)S(=O)(=O)c1cccs1,0,·,·,·,·,·
SMILES,TcdB inh,Vc quorum ag,PrP 5UTR inh,Yp Topo-I inh,UGM FP inh,PrP 5UTR single
Cc1ccc2nc(NC(=O)c3ccccn3)sc2c1,2,1,89*,2,-4,86*
CCOc1ccc(C(=O)O/N=C(\N)c2ccccn2)cc1,1,i,84*,-7,0,92*
O=C(Nc1ccc(-c2nc3cccnc3s2)cc1)C1CCCO1 (stereo not given),2,0,62*,9,4,65*
Cc1ccc(C(=O)O/N=C(\N)c2ccccn2)cc1C,0,2,87*,9,0,77*
C[C@@H]1CN([C@H](C)CO)C(=O)c2cccc(NC(=O)CCCCCC(=O)Nc3ccccc3N)c2O[C@H]1CN(C)Cc1ccc2c(c1)OCO2,1,·,·,·,·,·
CC(=O)OC1CC(OC2C(O)CC(OC3C(O)CC(OC4CCC5(C)C(CCC6C5CC(O)C5(C)C(C7=CC(=O)OC7)CCC65O)C4)OC3C)OC2C)OC(C)C1OC1OC(CO)C(O)C(O)C1O (stereo not given),2,0,90*,4,·,90*
CC(=O)NC[C@@H]1[C@H](c2ccccc2)[C@H](CO)N1C(=O)Cc1cccnc1,-2,·,·,·,·,·
CCC(=O)Nc1cc2nn(-c3ccc(C)cc3)nc2cc1C,1,0,68*,-6,-3,62*
CCc1ccccc1NC(=O)CSc1nc2ccccc2nc1N1CCOCC1,2,0,58*,-4,-3,-8
c1ccc(-c2nc3cnccn3c2Nc2ccc3c(c2)OCCO3)cc1,·,0,-11,-3,0,·
CC(C)(C)n1ncc2c(=O)n(CC(=O)OCc3ccccc3)cnc21,·,-3,60*,1,-3,30
CN(C)CC1CC/C(=C\c2ccc(O)cc2)C1=O (stereo not given),4,i,-60,-3,·,·
Cc1ccc(-c2cc3c(N=O)c4ccccc4c-3n[nH]2)cc1,0,i,79*,-4,-4,81*
O=C(C1CC1)N1CC2(C1)[C@H](c1ccccc1)[C@H](CO)N2Cc1ccccc1F,-1,·,·,·,·,·
Cc1csc(NC(=O)CCc2c(C)nc3cc(-c4ccc(Cl)cc4)nn3c2C)n1,0,0,50*,9,5,59*
Cc1cnc(NC(=O)c2ccc3c(c2)OCCO3)s1,0,-1,81*,1,·,73*
Cn1c(C(=O)NC2CCCCCC2)cc2c(=O)n(C)c3ccccc3c21,1,1,-17,29,1,·
COc1cc(C2c3cc4c(cc3CC3COC(=O)N32)OCO4)cc(OC)c1OC (stereo not given),3,i,58*,4,·,91*
COc1ccc(C(=O)N2CC(=O)Nc3ccccc32)cc1S(=O)(=O)N1CCOCC1,0,4,·,1,·,·
CC(C)C[C@H](NC(=O)[C@@H]1CCCN1C(=O)[C@@H](N)Cc1ccc(O)cc1)C(=O)NCC(N)=O,1,i,84*,2,-1,-7
O=C(NCCN1CCOCC1)c1ccc([N+](=O)[O-])cc1[N+](=O)[O-],·,i,-3,0,0,·
O=C(C[C@H]1CC[C@@H]2[C@H](COC[C@H](O)CN2S(=O)(=O)c2cccc(Cl)c2)O1)NCCCN1CCOCC1,1,·,·,·,·,·
O=C(C[C@H]1CC[C@@H](NC(=O)C2CC2)[C@H](CO)O1)NCCCN1CCOCC1,-1,·,·,·,·,·
CC(=O)c1c(C)[nH]c(C(=O)Nc2nc(C)cs2)c1C,2,i,65*,0,-3,44
CO[C@@H]1CC[C@@H]2CCOc3c(C#N)cccc3C(=O)N(C)[C@@H](C)C(=O)N(C)C[C@H]1O2,0,·,·,·,·,·
COc1ccccc1-[n+]1c(C)cc(/C=C2\Sc3ccccc3N2C)cc1C,5,i,70*,3,2,28
COc1cc2c(c(OC)c1OC)-c1ccc(O)c(=O)cc1C(NC(C)=O)CC2 (stereo not given),0,-1,63*,5,-5,86*
